Compound activity (PubChem BioAssay)
NS1 inh = qHTS Assay for Inhibitors of Influenza NS1 Protein Function. Potency, µM (doses to about 46.1 µM), inactives show top-dose activity, positive = more growth. 0.4% of 270,000 active. AID 2326, 2010; note: potency is the fitted concentration of half-maximal effect; actives are rising curves; nearly all actives have a fitted effect of over 50% in size
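A cell-based growth assay was used: compounds that relieve NS1-induced slow growth of budding yeast raise OD600. Assay medium was yeast nitrogen base with ammonium sulphate and -URA supplement, pH 6.0, with 2% galactose.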
Pf growth 96h = Primary qHTS for delayed death inhibitors of the malarial parasite plastid, 96 hour incubation. P. falciparum luciferase reporter growth, 96 h. Potency, µM (doses to about 28.7 µM), without a hit: at the highest dose activity change, negative = inhibition, most hits filed as inhibitors. 6.9% of 320,000 active. AID 504834, 2011; active = well fitted inhibition curve with a large enough effect; inconclusive = small, poorly fitted or top-dose-only effect, or another doubt; inactive = no such curve, though single readings can be large or run the other way; note: potency is the fitted concentration of half-maximal effect; % is set by controls: 0 for no effect and ±100 for the full control effect
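P. falciparum expressing integrated firefly luciferase, in erythrocytes at 2% hematocrit, 0.05% parasitemia, incubated with compounds 96 h at 37 C, 5% CO2. Growth inhibition read as loss of luminescence; two-generation exposure targets delayed-death apicoplast inhibitors.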
CHX counter = Cycloheximide Counterscreen for Small Molecule Inhibitors of Shiga Toxin | cell reporter, cycloheximide protein synthesis inhibition counterscreen | max response, % | 12% of 300,000 active; in the data active = max response mostly above about 13%, no sharp cut-off; inactive = mostly below about 14%; note: read at 38.3 µM for the half of the compounds with a filed dose; 0% is about no effect
SARS PLP yeast = qHTS of Yeast-based Assay for SARS-CoV PLP. S. cerevisiae expressing SARS-CoV PLpro, growth rescue. Potency, µM (highest dose often 32.9 µM), for inactives: at the highest dose activity, positive = growth rescue, usual class: activators. 0.19% of 330,000 active; note: potency is the fitted concentration of half-maximal effect; 0% is about no effect; nearly all actives have a fitted effect of over 55% in size
Shiga toxin inh = A qHTS for Small Molecule Inhibitors of Shiga Toxin; Vero cells, Shiga toxin protein synthesis inhibition reporter; inhibition, % at 38.7 µM; 9.2% of 290,000 active; in the data active = inhibition mostly above about 28%, no sharp cut-off; inactive = mostly below about 43%; note: 0% is about no effect
Pf growth 48h = Primary qHTS for delayed death inhibitors of the malarial parasite plastid, 48 hour incubation | P. falciparum luciferase growth in erythrocytes, 48 h | Potency, µM (series often up to 28.7 µM), for inactives: at the highest dose activity change, negative = inhibition, usual class: inhibitors | 5.9% of 310,000 active; active = well fitted inhibition curve with a large enough effect; inconclusive = small, poorly fitted or top-dose-only effect, or another doubt; inactive = no such curve, though single readings can be large or run the other way; note: potency is the fitted concentration of half-maximal effect; % is set by controls: 0 for no effect and ±100 for the full control effect
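A one-generation exposure of luciferase-tagged malaria parasites in RPMI 1640/Albumax erythrocyte culture, 37 C and 5% CO2. Inhibition is inferred from decreased luminescence after adding detection reagent.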
* marks the source's active call; other numbers are inactive results; i = inactive; ? = inconclusive; . = no result shown; + = active, no number; [ ] = another dose, or the depositor's remark. A selection: hits, their analogues and other compounds. The true share with any hit is near 21%. Unless noted, calls come from the whole dose curve.

SMILES	NS1 inh	Pf growth 96h	CHX counter	SARS PLP yeast	Shiga toxin inh	Pf growth 48h
O=C(Nc1nccs1)c1cccc(NC(=O)c2ccco2)c1	3.2%[9.22 µM]	3.1%	8.3	1.0%	6.0	9.6%
O=C(COc1cccc2cccnc12)N1CCc2ccccc21	-6.4%	0.0%	18.4*	-0.7%	63.1*	2.0%
COc1cc2oc(=O)cc(-c3ccc(-c4ccc(NC(C)=O)cc4)cc3)c2c(OC)c1OC	.	.	53.2*	.	81.2*	.
CCCc1[nH]n(-c2nc3ccccc3s2)c(=O)c1C=NCCN1CCOCC1	2.1%	?	17.5	-0.7%	27.9	15.1%
COc1ccccc1-n1c(/C=C/c2ccc(O)cc2)nc2ccccc2c1=O	-1.7%	-6.8%	6.7	-3.5%	15.5	13.1µM*
Cc1ccn2c(Nc3ccc4c(c3)OCO4)c(-c3ccccn3)nc2c1	?	?	77.4*	?	38.8*	11.7µM*
CCCC(=O)N1CCN(Cc2nc3cc([N+](=O)[O-])ccc3n2C)CC1	8.0%	-28.1%	3.7	-1.7%	-2.0	8.3%
Cc1ccc(NC(=O)CSCC(=O)Nc2ccccc2C(=O)NC2CC2)cc1	.	7.0%	.	-2.6%	.	18.3%
COC(=O)CC1C(=O)NCCN1C(=O)CSc1nc2ccccc2s1 (stereo not given)	.	-22.3%	1.3	-5.0%	-3.2	8.1%
CCn1c2c(c(=N)c3c1CCC3)CCC2	16.6%	0.185µM*	-5.6	-10.6%	7.1	0.465µM*
CCOC(=O)C1CCCCN1Cc1cccc(C(F)(F)F)c1 (stereo not given)	-13.0%	-22.9%	-3.3	8.6%	2.8	.
CC(=O)c1cccc(NC(=O)c2cccc(S(=O)(=O)N(C)C)c2)c1	4.7%	.	12.5*	2.4%	8.0	33.5%
CCCC1CCC(c2ccc(C(N)=O)cc2)CC1 (stereo not given)	-6.3%	68.6%	-2.7	1.3%	-6.8	-1.0%
CC(Cc1cccs1)NC(=S)Nc1ccc(Cl)c(Cl)c1 (stereo not given)	-54.7%	?	10.8	.	+	-3.0%
O=C(Nc1cccc([N+](=O)[O-])c1)c1ccc(-c2ccccc2)cc1	18.0%	?	10.7	10.4%	29.2	39.0%
C=CC[C@H]1CC(Cc2ccccc2)=C[C@H](CC=C)N1	-9.3%	0.0738µM*	-3.8	-8.7%	-5.7	0.233µM*
Cc1cc(C)c(C#N)c(SCC(=O)NC(C)(C)C)n1	-5.6%	7.38µM*	-9.1	0.7%	-14.2	.
O=C(CNC(=O)c1ccccc1F)NCCc1ccc(Cl)cc1Cl	5.4%	34.1%	6.9	2.9%	3.5	-11.0%
CCOc1ccc(S(=O)(=O)N(CC)CC(=O)NCc2cccnc2)cc1	-8.5%	11.7µM*	0.8	1.6%	-2.5	8.4%
CCSc1nnc(NC(=O)c2ccc3ccccc3n2)s1	-19.8%	-91.7%	26.0*	-4.7%	120.5*	29.9%
O=[N+]([O-])c1ccc(N2CCOCC2)c2cccnc12	.	15.0%	-5.9	-1.6%	-11.0	?
Cc1ccc(C(=O)Nc2cccc3[nH]c(C(F)(F)F)nc23)cc1	-3.0%	-13.1%	2.6	-5.5%	22.3	7.6%
CC(C)(C)NC(=O)C(c1ccncc1)N(C(=O)Cn1nnc(-c2ccc(F)cc2)n1)c1ccc(F)cc1 (stereo not given)	-1.1%	4.3%	-1.3	0.2%	-15.2	2.62µM*
C=CC[n+]1c(C)csc1Nc1ccc(C)cc1	.	26.4%	24.2*	3.3%	36.8	19.6%
CCC1CCC/C1=N\NC(=O)c1ccoc1C (stereo not given)	5.3%	-0.1%	37.8*	-2.0%	86.5*	1.0%
SMILES	NS1 inh	Pf growth 96h	CHX counter	SARS PLP yeast	Shiga toxin inh	Pf growth 48h
C=C(C)c1cccc(C(C)(C)NC(=O)Nc2cccnc2)c1	1.0%	4.65µM*	-0.6	0.2%	-6.5	?
COc1ccc(NC(=O)[C@@H]2[C@@H]3C(=O)N(C4CCCCC4)C(=O)[C@@H]3C3c4ccccc4C=CN32)cc1 (stereo not given in full)	?	14.7µM*	3.4	-4.2%	20.4	7.38µM*
COc1ccc(CC(=O)OCC(=O)Nc2cc(Cl)ccc2C)cc1	.	.	.	-4.9%	.	.
O=C(NCCCCc1ccccc1)c1ccccc1Cl	.	67.1%	23.9*	-8.9%	57.6*	48.7%
Cc1ccc(NC(=O)CSc2nnc(C)n2C2CC2)cc1S(=O)(=O)N1CCOCC1	.	?	.	2.3%	.	-31.5%
COc1cc(CNc2cccc3[nH]c(C(F)(F)F)nc23)cc(OC)c1	?	23.7%	6.4	1.9%	17.8	2.08µM*
CCSc1nnc(C)c2ccccc12	1.1%	?	-4.7	-1.5%	-15.9	49.1%
Cc1cc(NCCN2CCOCC2)n2ncc(-c3ccccc3)c2n1	-11.6%	166.7%	28.2*	2.1%	41.2*	146.1%
CNC(=O)CN(c1cccc(Br)c1)S(C)(=O)=O	14.4%	.	1.3	6.7%	9.6	16.0%
O=C(c1cccc(NS(=O)(=O)c2cccc(F)c2)c1)N1CCN(c2ccccc2)CC1	4.1%	-20.3%	-5.4	0.9%	-3.1	13.4%
Cc1cc(C)c(C#N)c(SCC(=O)N2CCCCC2)n1	-44.6%	.	-2.2	-3.6%	-1.5	2.6%
O=C(NC(=S)Nc1ccc(F)cc1)C1CCCCC1	12.0%	1.9%	23.3*	6.5%	89.3*	-27.3%
O=C1/C(=C/N(C(=O)c2ccco2)c2ccc(Br)cc2)Sc2ccccc21	-17.2%	-23.0%	37.1*	-25.5%	0.0	75.2%
CN1CCc2ccccc2[C@@H]1Cc1ccccc1NC(=O)c1sc2ccccc2c1Cl	7.7%	.	.	.	.	.
CCn1c2ccccc2c2cc(NC(=O)COC(=O)c3cc(S(N)(=O)=O)c(Cl)cc3Cl)ccc21	2.5%	26.3%	-1.9	0.9%	-8.6	28.6%
Cc1ccccc1Nc1nc(N)nc(CSc2ccc(F)cc2)n1	.	299.0%	47.9*	-6.9%	112.2*	i
COc1ccc(NC(=O)CN2C(=O)COc3ccc(S(=O)(=O)N4CCOCC4)cc32)cc1Cl	-9.2%	?	2.4	-0.7%	-8.2	?
CCNc1nc(NCC)nc(N(C)/N=C/c2ccco2)n1	-4.9%	1.47µM*	5.2	-1.0%	-6.4	?
COCCCn1c(=O)c2ccccc2n(Cc2cccc(C)c2)c1=O	-16.0%	?	-1.9	20.8%	-14.6	?
CCCN(CCC)CC(O)COc1ccc([N+](=O)[O-])cc1 (stereo not given)	0.6%	14.7µM*	2.8	9.6%	-15.4	?
COc1ccc(CNc2cccc3[nH]c(C(F)(F)F)nc23)cc1	1.0%	21.4%	-5.2	-2.4%	7.7	1.65µM*
Cc1ccc(-c2nnc(SCC(=O)NC(=O)Nc3ccc(C)cc3C)n2N)cc1	12.8%	?	10.2	-2.4%	3.7	7.4%
O=C(Nc1ccccc1)Nc1sccc1-c1nc2ccccc2s1	8.8%	?	16.6	2.5%	63.2*	?
O=C(COC(=O)CNS(=O)(=O)c1ccc(Br)cc1Cl)Nc1ccc(N2CCOCC2)cc1	.	17.7%	.	-6.6%	.	9.3%
